In PubChem BioAssay (NCATS):
Results filed as inconclusive are left out. The source made the active and inactive calls. Unless noted, calls follow the shape of the dose curve; as a rule, active = well fitted curve in the direction sought with a large enough effect; inconclusive = small, poorly fitted or top-dose-only effect, or another doubt; inactive = no such curve, though single readings can be large; an effect the other way counts as inactive or inconclusive.

Experiments:
[1] = AP1 Signaling Pathway (AID 357; active = well fitted curve in either direction with a large enough effect, not every such curve was filed as active;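 also: ME-180 reporter cells stimulated with EGF at its EC50 level; % is scaled to controls: 0 for no effect and ±100 for the full control effect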); details: ME-180 AP-1-bla reporter, EGF-induced, beta-lactamase ratio, 5 h; at 7.69 µM (top of the series) unless noted
In short: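 Titration-series screen for positive or negative modulators of EC50 EGF-induced signaling in ME-180 cells carrying an AP-1-driven beta-lactamase reporter. After 5 hours at 37 degrees Celsius, CCF4 460nm/530nm emission ratio gave %Activity; AC50 values derived.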

[2] = target: Cytochrome P450 1A2 (Homo sapiens) (UniProt P05177); assay: p450-cyp1a2 (AID 410; calls by dose curve; also: potency is read from the fitted curve at half-maximal effect)
In short: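 20nM CYP1A2 with 100uM Luciferin-ME (at Km) in 100mM KPO4; compound preincubated 10 min, NADPH regeneration added, 60 min at room temperature. Luciferin quantified by luminescence after detection reagent; normalized to 57 uM furafylline.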

[3] = NFAT Signaling Pathway (AID 444; active = well fitted curve in either direction with a large enough effect, not every such curve was filed as active;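 also: carbachol stimulus at about its EC50 of 1 µM final; % is scaled to controls: 0 for no effect and ±100 for the full control effect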); details: Jurkat NFAT-bla M1, carbachol, beta-lactamase ratio, 5 h; at 7.69 µM (top of the series) unless noted
In short: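 Jurkat cells carrying an NFAT-driven β-lactamase reporter and co-transfected muscarinic M1 receptor were treated with compound plus carbachol (1 uM final, an EC50 level) for 5 h at 37 °C. CCF4 loading followed for 1 h at RT; 460/530 nm ratio gave %activity.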

[4] = Stat Signaling Pathway (AID 446; active = well fitted curve in either direction with a large enough effect, not every such curve was filed as active;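 also: ME-180 cervical cancer cells given 40 pM IL-6 alongside compound; SIE-controlled beta-lactamase reporter measured as 460/530 nm FRET emission ratio; % is scaled to controls: 0 for no effect and ±100 for the full control effect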); details: ME-180 (cervical carcinoma) SIE beta-lactamase reporter, IL-6 stimulated, 5 h; at 7.69 µM (top of the series) unless noted
In short: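 IL-6/STAT signaling read in ME-180 cells via an SIE beta-lactamase reporter. Stimulus was 40 pM IL-6 (its AC50) for 5 hrs, so both activation and inhibition register.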

[5] = target: Glucocorticoid receptor (Homo sapiens) (UniProt P04150); assay: GR-GFP Redistribution (AID 450;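 active = compounds whose dose series gives a full or clear partial fitted curve of increased nuclear translocation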; also: potency is read from the fitted curve at half-maximal effect); details: U2OS GR-GFP nuclear translocation, laser cytometry, 2 h
[6] = target: Glucocorticoid receptor (Homo sapiens) (UniProt P04150); assay: GR-EFC Redistribution (AID 451; calls by dose curve; also: potency is read from the fitted curve at half-maximal effect); details: CHO-K1 GR-EFC translocation, beta-gal luminescence, 2 h
In short: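 CHO-K1 cells stably expressing nuclear-localized β-gal enzyme acceptor and GR fused C-terminally to the enzyme donor fragment; ligand-driven nuclear translocation restores β-gal by complementation. Compounds titrated up to 46 uM final, 2 h at 37 °C; luminescence read.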

[7] = target: Mitogen-activated protein kinase 10 (Mus musculus) (UniProt Q61831); assay: JNK3 AlphaScreen Assay (AID 530; active = well fitted curve in either direction with a large enough effect, not every such curve was filed as active;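 also: kinase came from lysate of stimulated human HepG2 cells; signal reports phosphorylation of biotinylated GST-cJun 1-79 at Ser73 with 10 µM ATP; % is scaled to controls: 0 for no effect and ±100 for the full control effect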)
In short: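 Inhibitors reduce antibody binding to phosphorylated biotin-cJun, lowering AlphaScreen luminescence. Lysates from HepG2 cells pre-activated by IL-1beta plus TNF-alpha supplied JNK3; compounds were titrated.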

[8] = target: 3',5'-cyclic-AMP phosphodiesterase 4B (Homo sapiens) (UniProt Q07343); assay: qHTS Assay for Inhibitors of PDE-IV (AID 607; active = well fitted activation curve with a large enough effect in the main read-out, with a control signal flat, not every such curve was filed as active; also: % of control where 0% means no effect)
In short: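 Live HEK293 cells with a modified cyclic nucleotide-gated (CNG) channel report intracellular cAMP via membrane-potential dye fluorescence (ex 535/em 590 nm). Endogenous PDE-IV was targeted. Compounds were tested at up to 22.9 uM final; RO 20-1724 100 uM served as control.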

[9] = target: Guanine nucleotide-binding protein G(i) subunit alpha-1 (Homo sapiens) (UniProt P63096); assay: qHTS Assay for Inhibitors of RGS12 GoLoco Motif Activity (Green Fluorophore) (AID 879);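 also: 0% = labeled peptide with Gαi1 and full inhibition = labeled peptide alone without protein; negative values mean loss of peptide binding seen as reduced polarization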
In short: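 Fluorescence polarization assay: 50 nM Gαi1 with 10 nM FITC-labeled RGS12 GoLoco peptide in 10 mM Tris pH 7.5, 150 mM NaCl, 0.1 mM GDP, 0.05% NP40, 10 min at room temperature with compound.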

[10] = qHTS Assay for Identification of Small Molecule Antagonists for NFkB Signaling Pathway (AID 895; active = well fitted inhibition curve with a large enough effect in the signal ratio, with a control signal flat, not every such curve was filed as active; the % refers to the signal ratio; also: % is scaled to controls: 0 for no effect and ±100 for the full control effect)
In short: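 NFkB-bla ME-180 cervical carcinoma cells with beta-lactamase reporter under NFkB response element; compounds added, then TNF alpha at 10 pM final (EC50), 5 h at 37 C. LiveBLAzer substrate 2 h, room temperature; emission 460/530 nm at 405 nm excitation.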

[11] = qHTS Assay for Identification of Small Molecule Agonists for Thrombopoietin (TPO) Signaling Pathway (AID 917); also: % is scaled to controls: 0 for no effect and ±100 for the full control effect
In short: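 Murine Ba/F3 cells expressing human TPO receptor and GPIIb-promoter luciferase, IL-3-starved overnight, given compound plus TPO at 26 pM (EC50). After 24 h at 37 C, 5% CO2, luminescence read.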

[12] = target: Muscarinic acetylcholine receptor M1 (Rattus norvegicus) (UniProt P08482); assay: qHTS Assay for Antagonists of Acetylcholine Muscarinic M1 Receptor: Kinetic Measurement of Intracellular Calcium Response (AID 943); also: potency is read from the fitted curve at half-maximal effect; nearly all actives have a fitted effect of over 75% in size
In short: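 CHO cells expressing rat M1 receptor, Fluo-4 loaded, preincubated 10 min with compound, then stimulated with EC80 carbachol (100 nM final). Kinetic calcium fluorescence over 4 min; response taken as peak over basal signal.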

[13] = target: Pyruvate kinase (Leishmania mexicana) (UniProt Q27686); assay: qHTS Validation Assay for Inhibitors of Leishmania Mexicana Pyruvate Kinase (AID 945);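 also: 0% = DMSO only neutral control wells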
In short: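 Eight-point qHTS titrations in triplicate, data normalized to DMSO neutral control. Reaction: 0.2 nM LmPYK E451W mutant, 0.5 mM PEP, 0.1 mM ADP, 7 mM MgCl2, pH 7.2, one hour at room temperature; luminescent ATP detection.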

[14] = target: Pyruvate kinase PKM (Homo sapiens) (UniProt P14618); assay: qHTS Assay for Activators of Human Muscle Pyruvate Kinase (AID 954; active = well fitted curve in the direction sought with a large enough effect, not every such curve was filed as active;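 also: 0% = uninhibited enzyme and -100% = no enzyme or full thiadiazolimine inhibition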)
In short: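 Enzyme was run at intermediate activity so both inhibitors and activators could be detected. ATP formed from ADP and PEP by 0.1 nM human PKM2 during a 1 h room-temperature incubation was quantified by coupled luciferase luminescence.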

[15] = target: Alpha-galactosidase A (Homo sapiens) (UniProt P06280); assay: Counterscreen for Glucocerebrosidase Inhibitors: qHTS Assay for Human alpha-Galactosidase at pH 4.5 (AID 992); also: 0% is about no effect
In short: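 Read-out is 4-methylumbelliferone fluorescence (365 nm excitation, 440 nm emission) after a pH 10 NaOH/glycine stop. Reactions held 2 nM enzyme and 80 uM substrate at pH 4.5 for 20 min at room temperature.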

[16] = target: alpha-glucosidase (Oryza sativa, rice) (UniProt Q653V4); assay: Counterscreen for Glucocerebrosidase Inhibitors: qHTS Assay for Rice alpha-Glucosidase at pH 5.0 (AID 997);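 also: 0% = full activity with enzyme and -100% = basal without enzyme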
In short: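 Rice alpha-glucosidase (4 nM final) with 400 uM 4-methylumbelliferyl-alpha-D-glucopyranoside in citrate buffer pH 5.0, 20 min at room temperature, stopped at pH 10; fluorescence 365/440 nm, compounds 0.7 nM–77 uM, AC50 from Hill fits.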

[17] = Validation of Assay for Modulators of Lamin A Splicing (AID 1459; active = well fitted curve in the direction sought with a large enough effect in the signal ratio; the % refers to the signal ratio;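 also: cells exposed to compound for two days before reading; 0% is about no effect; ratio rise marks activators and ratio drop marks inhibitors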)
In short: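 S3 HeLa stably expressing lamin A-EGFP splicing minigene and DsRed2, 600 cells/well in Opti-MEM with 2% FBS, treated 48 h at 37C; laser-scanning cytometry gives GFP/RFP total intensity ratio; ancitabine positive control, 0.5% DMSO vehicle.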

[18] = qHTS Assay for Lipid Storage Modulators (AID 1519; calls by dose curve); details: Drosophila S3 cells, BODIPY lipid droplet/cell ratio, laser cytometry, cells loaded with oleic acid
In short: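 Cells seeded at 5,000 per well were treated with compounds over a concentration series and loaded with oleic acid (400 uM, as added). Lipid droplet fluorescence (488 nm excitation, 500-530 nm channel) was read by laser-scanning cytometry and normalized to 20 uM Triacsin C.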

[19] = target: DNA repair nuclease/redox regulator APEX1 (Homo sapiens) (UniProt P27695); assay: qHTS Validation Assay for Inhibitors of the Human Apurinic/apyrimidinic Endonuclease 1 (APE1) (AID 1705)
In short: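 Fluorogenic double-stranded THF abasic-site substrate (5'-TAMRA/3'-BHQ-2), 50 nM final. Enzyme preincubated with compound 15 min at room temperature, then substrate added. Kinetic fluorescence (ex 525/em 598 nm) read three times at 60 s intervals; activity taken as third-minus-first read difference.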

Glucocorticoid receptor (Homo sapiens), sequence (P04150 whole entry, looked up, the tested form may be a part): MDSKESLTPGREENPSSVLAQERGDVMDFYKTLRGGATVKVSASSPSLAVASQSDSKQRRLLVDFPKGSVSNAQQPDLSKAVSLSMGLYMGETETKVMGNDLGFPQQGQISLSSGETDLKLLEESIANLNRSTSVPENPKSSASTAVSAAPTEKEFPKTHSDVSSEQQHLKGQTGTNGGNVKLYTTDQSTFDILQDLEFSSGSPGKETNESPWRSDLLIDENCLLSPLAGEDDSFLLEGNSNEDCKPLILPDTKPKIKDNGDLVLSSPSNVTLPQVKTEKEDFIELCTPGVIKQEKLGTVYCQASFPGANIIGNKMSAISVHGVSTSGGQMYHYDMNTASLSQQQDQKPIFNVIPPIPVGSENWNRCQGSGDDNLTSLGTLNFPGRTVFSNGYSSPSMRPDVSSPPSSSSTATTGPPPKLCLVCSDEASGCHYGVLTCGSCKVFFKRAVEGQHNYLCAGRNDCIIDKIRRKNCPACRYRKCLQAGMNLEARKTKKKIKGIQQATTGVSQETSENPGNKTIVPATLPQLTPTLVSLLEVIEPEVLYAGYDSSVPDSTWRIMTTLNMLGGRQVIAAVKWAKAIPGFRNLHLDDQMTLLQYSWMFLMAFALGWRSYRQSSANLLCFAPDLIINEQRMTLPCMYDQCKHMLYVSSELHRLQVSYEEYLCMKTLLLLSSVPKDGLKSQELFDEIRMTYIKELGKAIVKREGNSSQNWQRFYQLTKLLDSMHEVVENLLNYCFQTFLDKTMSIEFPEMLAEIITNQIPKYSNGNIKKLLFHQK
Pyruvate kinase PKM (Homo sapiens), sequence (P14618 whole entry, looked up): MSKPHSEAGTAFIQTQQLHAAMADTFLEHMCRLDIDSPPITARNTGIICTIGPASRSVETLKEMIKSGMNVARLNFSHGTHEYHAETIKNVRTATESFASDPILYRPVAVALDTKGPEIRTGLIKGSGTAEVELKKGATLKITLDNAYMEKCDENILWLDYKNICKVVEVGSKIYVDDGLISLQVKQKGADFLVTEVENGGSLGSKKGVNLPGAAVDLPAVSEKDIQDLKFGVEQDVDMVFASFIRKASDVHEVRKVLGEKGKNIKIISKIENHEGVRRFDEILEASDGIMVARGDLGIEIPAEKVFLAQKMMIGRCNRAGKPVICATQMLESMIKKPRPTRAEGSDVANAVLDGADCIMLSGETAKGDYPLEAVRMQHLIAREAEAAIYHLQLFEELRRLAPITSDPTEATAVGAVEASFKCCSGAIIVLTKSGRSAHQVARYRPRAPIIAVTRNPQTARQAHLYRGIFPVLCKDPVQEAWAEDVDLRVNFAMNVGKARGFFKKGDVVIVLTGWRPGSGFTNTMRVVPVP
Cytochrome P450 1A2 (Homo sapiens), sequence (P05177 whole entry, looked up): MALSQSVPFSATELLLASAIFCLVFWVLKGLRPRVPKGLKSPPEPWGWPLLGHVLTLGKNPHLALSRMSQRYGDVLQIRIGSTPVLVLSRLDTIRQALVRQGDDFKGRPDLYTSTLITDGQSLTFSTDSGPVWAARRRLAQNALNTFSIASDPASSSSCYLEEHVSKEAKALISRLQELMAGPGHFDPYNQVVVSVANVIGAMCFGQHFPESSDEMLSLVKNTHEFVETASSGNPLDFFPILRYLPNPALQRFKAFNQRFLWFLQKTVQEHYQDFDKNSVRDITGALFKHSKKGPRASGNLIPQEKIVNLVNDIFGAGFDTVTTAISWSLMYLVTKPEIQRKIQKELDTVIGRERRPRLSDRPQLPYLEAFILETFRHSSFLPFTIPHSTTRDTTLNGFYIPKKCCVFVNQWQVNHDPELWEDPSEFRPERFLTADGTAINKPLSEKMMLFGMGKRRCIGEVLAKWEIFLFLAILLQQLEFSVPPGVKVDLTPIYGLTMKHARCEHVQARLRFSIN
DNA repair nuclease/redox regulator APEX1 (Homo sapiens), sequence (P27695 whole entry, looked up): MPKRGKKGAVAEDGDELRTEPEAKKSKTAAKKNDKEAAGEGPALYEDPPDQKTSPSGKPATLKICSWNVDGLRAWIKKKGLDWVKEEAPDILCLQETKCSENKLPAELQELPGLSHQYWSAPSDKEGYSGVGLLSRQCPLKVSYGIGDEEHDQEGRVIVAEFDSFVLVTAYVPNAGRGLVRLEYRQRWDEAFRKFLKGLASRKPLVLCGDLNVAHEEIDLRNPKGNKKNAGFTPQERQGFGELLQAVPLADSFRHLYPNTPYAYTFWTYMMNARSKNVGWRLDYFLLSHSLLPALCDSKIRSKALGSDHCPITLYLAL
Pyruvate kinase (Leishmania mexicana), sequence (Q27686 2-499 E452W): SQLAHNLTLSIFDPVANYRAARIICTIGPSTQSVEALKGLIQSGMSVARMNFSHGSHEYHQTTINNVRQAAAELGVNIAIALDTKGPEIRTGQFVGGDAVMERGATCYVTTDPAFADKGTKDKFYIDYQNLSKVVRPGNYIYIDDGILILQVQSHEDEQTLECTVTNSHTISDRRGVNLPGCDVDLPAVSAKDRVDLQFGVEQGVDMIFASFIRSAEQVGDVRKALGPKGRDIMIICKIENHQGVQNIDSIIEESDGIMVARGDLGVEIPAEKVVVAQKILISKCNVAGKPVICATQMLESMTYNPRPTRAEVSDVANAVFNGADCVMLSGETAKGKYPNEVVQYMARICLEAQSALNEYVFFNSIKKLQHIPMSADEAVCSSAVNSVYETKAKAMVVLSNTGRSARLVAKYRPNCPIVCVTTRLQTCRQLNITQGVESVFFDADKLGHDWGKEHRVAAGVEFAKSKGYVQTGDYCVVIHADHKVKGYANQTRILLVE
Alpha-galactosidase A (Homo sapiens), sequence (P06280 whole entry, looked up): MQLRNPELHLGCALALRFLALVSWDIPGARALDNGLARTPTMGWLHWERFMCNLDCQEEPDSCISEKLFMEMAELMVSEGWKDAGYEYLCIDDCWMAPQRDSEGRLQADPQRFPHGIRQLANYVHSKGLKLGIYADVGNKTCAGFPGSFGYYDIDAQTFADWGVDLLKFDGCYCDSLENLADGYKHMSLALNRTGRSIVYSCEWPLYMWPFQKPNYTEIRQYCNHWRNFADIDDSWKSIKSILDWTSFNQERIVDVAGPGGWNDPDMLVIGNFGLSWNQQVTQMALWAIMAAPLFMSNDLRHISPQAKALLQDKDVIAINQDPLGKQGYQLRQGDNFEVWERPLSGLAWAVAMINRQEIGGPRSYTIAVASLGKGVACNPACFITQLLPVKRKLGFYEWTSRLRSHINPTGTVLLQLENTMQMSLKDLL
Guanine nucleotide-binding protein G(i) subunit alpha-1 (Homo sapiens), sequence (P63096 whole entry, looked up): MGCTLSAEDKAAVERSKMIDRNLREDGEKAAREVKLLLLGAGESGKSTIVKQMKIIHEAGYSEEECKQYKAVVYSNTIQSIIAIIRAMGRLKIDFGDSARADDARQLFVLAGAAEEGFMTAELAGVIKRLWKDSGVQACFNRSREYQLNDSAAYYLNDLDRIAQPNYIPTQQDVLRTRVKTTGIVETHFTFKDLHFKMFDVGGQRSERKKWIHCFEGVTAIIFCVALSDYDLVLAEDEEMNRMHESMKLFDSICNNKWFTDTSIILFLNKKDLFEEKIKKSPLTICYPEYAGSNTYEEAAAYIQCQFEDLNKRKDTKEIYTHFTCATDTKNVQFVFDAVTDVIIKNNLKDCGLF
Muscarinic acetylcholine receptor M1 (Rattus norvegicus), sequence (P08482 whole entry, looked up): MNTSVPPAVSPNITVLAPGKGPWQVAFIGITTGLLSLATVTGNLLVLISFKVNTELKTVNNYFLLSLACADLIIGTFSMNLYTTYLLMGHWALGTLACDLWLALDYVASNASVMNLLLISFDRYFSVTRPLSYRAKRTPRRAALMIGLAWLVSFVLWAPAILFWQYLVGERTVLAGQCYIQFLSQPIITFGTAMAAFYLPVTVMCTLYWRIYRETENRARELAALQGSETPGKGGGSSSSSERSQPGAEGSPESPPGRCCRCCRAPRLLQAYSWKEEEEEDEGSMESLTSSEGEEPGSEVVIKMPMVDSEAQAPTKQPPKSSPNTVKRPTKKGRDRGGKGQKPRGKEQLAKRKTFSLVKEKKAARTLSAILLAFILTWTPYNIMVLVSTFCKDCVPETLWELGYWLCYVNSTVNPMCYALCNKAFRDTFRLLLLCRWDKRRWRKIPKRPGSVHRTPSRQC
3',5'-cyclic-AMP phosphodiesterase 4B (Homo sapiens), sequence (Q07343 whole entry, looked up): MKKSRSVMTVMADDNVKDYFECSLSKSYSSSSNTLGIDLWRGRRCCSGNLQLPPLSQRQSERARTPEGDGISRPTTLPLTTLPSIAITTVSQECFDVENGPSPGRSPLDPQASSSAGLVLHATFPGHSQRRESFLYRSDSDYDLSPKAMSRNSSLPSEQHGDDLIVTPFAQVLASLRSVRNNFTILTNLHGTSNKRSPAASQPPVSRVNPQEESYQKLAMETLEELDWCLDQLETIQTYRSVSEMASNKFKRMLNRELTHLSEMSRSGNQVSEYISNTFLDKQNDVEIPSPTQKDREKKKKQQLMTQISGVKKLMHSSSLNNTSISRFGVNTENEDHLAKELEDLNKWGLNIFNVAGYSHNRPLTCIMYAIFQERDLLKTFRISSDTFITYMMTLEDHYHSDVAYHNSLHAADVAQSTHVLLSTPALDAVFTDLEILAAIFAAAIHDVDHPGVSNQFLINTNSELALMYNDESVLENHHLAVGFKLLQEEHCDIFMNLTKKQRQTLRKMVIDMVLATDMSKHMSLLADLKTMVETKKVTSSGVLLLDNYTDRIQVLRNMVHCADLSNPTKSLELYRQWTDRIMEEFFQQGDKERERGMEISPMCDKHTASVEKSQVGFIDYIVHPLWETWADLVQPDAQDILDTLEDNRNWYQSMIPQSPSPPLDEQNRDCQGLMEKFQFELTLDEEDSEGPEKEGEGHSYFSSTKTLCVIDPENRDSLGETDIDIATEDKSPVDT

O=C(Cc1ccc(Cl)c(Cl)c1)OCCN1CCCC1
-1.75%: max response ([18]; measured here: cell count channel max response)
active: Potency [2] 12.6 µM | Potency [12] 14.1 µM
inactive: activity change, negative = inhibition [1] 17.4% [at 38 µM] | activity change, negative = inhibition [3] -14.7% [at 38 µM] | activity, negative = inhibition [4] 15.9% [at 38 µM] | Potency [5] > 46 µM | Potency [6] > 46 µM | outcome [7] | Potency [8] | outcome [9] | Potency [10] | outcome [11] | Potency [13] | outcome [14] | outcome [15] | outcome [16] | outcome [17] | activity change, negative = inhibition ([18]; at 57.5 µM (top of the series)) 1.23% | Potency [19]
-0.355%: max response ([18]; measured here: lipid channel max response)
